In ChEMBL document CHEMBL3988442, “University of Dundee, Small-Polar-MMV Screening Library” (2021) one finds Percent Effect data, which are given here for 40 compounds.

The structures appear in SMILES notation.

In this assay the target is AMP-activated protein kinase, AMPK (Homo sapiens) (UniProt P54646+O43741+P54619+Q9UGJ0+Q9Y478+Q13131+Q9UGI9). In words: AMP-dependent Kinase enzyme assay. An in vitro enzyme assay that detects ADP turnover that is directly proportional to AMPK activity. This uses naive AMPK that is activated during the assay with MK-8722. Also on record: scale not given: direction of the effect not stated beside the values. Particulars: 30 µM. The format is functional.
As to `CC(O)c1cnn(-c2ccccc2)c1` (stereo not given), the Percent Effect turned out to be 12.6%.
Turning to `CCCc1cc(C(=O)NC(COC)c2ccnn2C)no1` (stereo not given), the Percent Effect was -16.8%.
In the case of `Cc1ccc(S(=O)(=O)N(CCO)C2CC2)cc1N(C)C`, the Percent Effect was -7.34%.
`NC(=O)NC1CCN(Cc2ccc3c(c2)CCC3)CC1`: the Percent Effect was determined as 2.24%.
In the case of `N#Cc1ccc(SCCC(=O)Nc2ccc(CC(N)=O)cc2)cc1`, the Percent Effect was found to be 0.314%.
Take `CN(C)S(=O)(=O)c1ccc(=O)n(CC2CCCO2)c1` (stereo not given): the Percent Effect turned out to be 20.4%.
With `CC(OCC1CC1)C(=O)Nc1cccc(C(=O)Nc2ccccn2)c1` (stereo not given), the Percent Effect is 23.1%.
Then `COc1c(CNCC(=O)N2CCN(C)CC2)c(C(C)C)nn1C`, with -12.4%; and `COCc1nc(CN2CCN(c3ccc(OC)cc3)C(=O)C2C)no1` (stereo not given), with 6.42%; and `CN(CCn1cncc1-c1cnc(N2CCOCC2)nc1)C1CCCC1`, with 12.2%.
With `O=C(NCCc1cc(N2CCOCC2)nc(NC2CC2)n1)C1CC1`, the Percent Effect came out at 23.1%.
The result for `Cc1cc(NC(C)c2n[nH]c(C)n2)n2nc(C)c(C)c2n1` (stereo not given) reads 20.5%; that for `Cn1ccnc1CN1CCCC1CCc1ccccc1` (stereo not given), -8.09%; that for `Cc1cc(CN(C)Cc2csc(-c3cccs3)n2)n[nH]1`, 6.79%.
The result for `CCN(CC)c1ncccc1CNCc1cc2ccccc2s1` reads -4.57%.
As to `COc1cc(Cl)ccc1CNC(=O)N(C)C(C)CS(C)(=O)=O` (stereo not given), the Percent Effect was -1.65%.
Turning to `O=C(NCCCNc1cccnc1)c1ccc2nccn2c1`, the Percent Effect is -8.67%.
As to `c1csc(-c2noc(C3CNC3)n2)c1`, the Percent Effect turned out to be 8.02%.
Take `CNS(=O)(=O)CC(=O)N(C1CCCC1)C1CC1`: the Percent Effect is -3.58%.
`Nc1cc(C(=O)N2CCC(Oc3cccc(C(F)(F)F)c3)CC2)ccn1`: the Percent Effect is -4.01%.
For `O=C(c1ccccc1F)N1CCCC1Cn1c(=O)oc2ccccc21` (stereo not given), the Percent Effect was found to be 10.9%.
Consider `O=C(NCc1nnc2n1CCC2)c1cn(-c2cccc(Br)c2)nn1`, for which the Percent Effect was found to be 2.86%.
Regarding `COCCCC1(CO)CCCN(C(=O)c2cnc(C3CC3)nc2)C1` (stereo not given), the Percent Effect was found to be 2.98%.
With `Cc1cn2nc(N(C)C3CCCN(c4cccnn4)C3)sc2n1` (stereo not given), the Percent Effect came out at 2.94%.
In the case of `O=C1CN(c2ccc(C(=O)N3CCc4ccccc43)cn2)CCN1`, the Percent Effect worked out at 5.07%.
For the compound `Cc1cc(N2CCCC2)nc(CNS(=O)(=O)Cc2ccccc2)n1`, the Percent Effect came out at 5.01%.
With `CN(C)c1ccc(C(=O)N2CCC(c3cc4ncccc4[nH]3)CC2)cc1`, the Percent Effect was 21.8%.
`CCc1nc(NC(=O)Cc2csc(-c3nnc[nH]3)n2)sc1C`: the Percent Effect came out at 3.13%.
Turning to `CCC(CO)NC(=O)c1cc(COc2ccc(OC)cc2Cl)[nH]n1` (stereo not given), the Percent Effect is -8.13%.
`Cc1ccnn1CCN1CCCC2(CCC(=O)N(C3CCCC3)C2)C1` (stereo not given): the Percent Effect worked out at 15.1%.
Take `CN1CCN(C(=O)C2(NC(N)=O)CCCCC2)Cc2ccccc21`: the Percent Effect was found to be 0.804%.
Regarding `CC1CN(Cc2cccc(CNC3CCCC3)c2)CCO1` (stereo not given), the Percent Effect was 2.35%.
Then `CN(C)C1CCN(c2cc(-c3ccccc3)nc3ccnn23)C1` (stereo not given), with -0.347%; and `CC(Cc1cccc(F)c1)C(=O)NS(=O)(=O)c1ccc2c(c1)OCCO2` (stereo not given), with 3.32%.
Then `O=C(Cn1cc(-c2ccccc2)cn1)N1CCNC1=O`, with 0.445%.
For the compound `COc1cc(F)c(NCc2nc3ccccc3n2C)cc1OC`, the Percent Effect is -46.6%.
Take `CN(CCCOc1ccccc1Cl)C(=O)CN1CCNC1=O`: the Percent Effect was found to be 10.2%.
Consider `Oc1c(F)cc(CNc2cccc(-c3nnc[nH]3)c2)cc1F`, for which the Percent Effect worked out at 40.3%.
As for `COc1cc2c(cc1CNCc1cccnc1OC)OC(C)C2` (stereo not given), the Percent Effect amounted to 0.485%.
Then `Cc1ccc(CNC(=O)NCc2ccco2)s1`, with 2.27%.
